# From PubChem BioAssay (EPA / NIEHS)
# Records with an inconclusive call do not appear. Activity calls are given as the source filed them. Rule for the calls: active = hit-call score of the fitted dose curve at least 0.9, where 1 is the maximum; inconclusive = response in the unintended direction; inactive = score below 0.9.
# Assay: ATG_XTT_Cytotoxicity: Cytotoxicity Assessment in the Attagene TRANS-FACTORIAL HepG2 Assay (AID 2283584)
# Summary of the method: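 HepG2 human liver cells, transiently transfected with multiple GAL4-UAS reporter units, were dosed and read at 24 h by XTT as cell number. Loss of signal was fitted relative to DMSO negative control baseline.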
row,Compound,outcome
1,CCNCCO,inactive
2,CCCCCCC(C)Nc1ccc(Nc2ccccc2)cc1 (centres undefined),inactive
3,COc1ccc(COC(C)=O)cc1,inactive
4,CC=Cc1ccc(OC)c(OC)c1,inactive
5,CCCCCCCC/C=C\CCCCCCCC(=O)OCC,inactive
6,C=CC(C)C#N (centres undefined),inactive
7,COc1ccc(CCO)cc1,inactive
8,C=CC(=C)CCCC(C)(C)OC(C)=O,inactive
9,CCC(=O)OCCOc1ccccc1,inactive
10,CC1=CC[C@@]23C[C@@H]1C(C)(C)[C@@H]2CC[C@H]3C,inactive
11,CN(c1nccc(=O)[nH]1)C1CCN(c2nc3ccccc3n2Cc2ccc(F)cc2)CC1,inactive
12,CCCC(O)C(O)CO (centres undefined),inactive
13,CC(C)(N=C=O)c1cccc(C(C)(C)N=C=O)c1,inactive
14,O=C(O)c1cc(C(=O)O)cc([N+](=O)[O-])c1,inactive
15,CCCCCCOCCOCCO,inactive
16,CCCCCCC(=O)c1ccccc1,inactive
17,Nc1c(S(=O)(=O)O)cc(Br)c2c1C(=O)c1ccccc1C2=O,inactive
18,CC=Cc1ccc(OCC)c(O)c1,inactive
19,CCCCCCCCCCCCS(=O)(=O)Cl,inactive
20,O=C(c1ccccc1)C(O)c1ccccc1 (centres undefined),inactive
21,CCCCCCC(O)CCCCCCCCCCC(=O)O (centres undefined),inactive
22,CC(C)(C)C1=CC(=O)C(C(C)(C)C)=CC1=O,inactive
23,CCOC(=O)CN,inactive
24,CCCC(=O)OCCc1ccccc1,inactive
25,C=C(C)[C@@H]1CC=C(C)C(=O)C1,inactive
26,CCCCCCCCCCCC(=O)OCC(O)CO (centres undefined),inactive
27,CCC1CCCCC1,inactive
28,NCc1ccco1,inactive
29,N#Cc1ccc(CC(=O)c2cccc(C(F)(F)F)c2)cc1,inactive
